Data as given in PubChem BioAssay AID547 (Emory University Molecular Libraries Screening Center, 2006).
Out of some 1,300 compounds screened, about 10 (0.8%) were called active. The rule behind the calls is not given here. The full list was thinned out, with actives kept by preference.

biological target: Chaperone protein DnaK (Escherichia coli (strain K12)) (UniProt P0A6Y8); assay: E. coli DnaK chaperone inhibitors, primary screen, luminescence, E. coli K12 (AID 547); conditions: DnaK chaperone assay, luminescence read-out; hits give low values;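 note: tested at 10 µM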

luminescence, active:
CCCCCCCCCCCCCCCC(=O)NCC(COP(=O)([O-])OCC[N+](C)(C)C)OCC (stereo unspecified) 1.9e+06 cps
CCCCCCC/C=C\CCCCCCCCC(=O)O 1.7e+06 cps

luminescence, inactive:
CCCCCCCCCCCCCCCCOCC(COCC(F)(F)F)OP(=O)(O)OCO (stereo unspecified) 2.4e+06 cps
CC#C[C@]1(O)CC[C@H]2[C@@H]3CCC4=CC(=O)CCC4=C3[C@@H](c3ccc(N(C)C)cc3)C[C@@]21C 2e+06 cps
C[C@]12CCC(=O)C=C1CC[C@@H]1[C@@H]2C(=O)C[C@@]2(C)[C@H]1CC[C@]2(O)C(=O)CO 2.3e+06 cps
CCCCCCCCCCCCCCCCCC(=O)NCC(COP(=O)([O-])OCC[N+](C)(C)C)OCC (stereo unspecified) 2.8e+06 cps
COc1ccc(CCN(C)CCCC(C#N)(c2cc(OC)c(OC)c(OC)c2)C(C)C)cc1OC (stereo unspecified) 2.5e+06 cps
NC(N)=NCCSSCCN=C(N)N 3e+06 cps
C=Cc1c(C)c2cc3[nH]c(cc4nc(cc5nc(cc1[nH]2)C(C)=C5CCC(=O)O)C(CCC(=O)O)=C4C)c(C)c3C=C 2e+06 cps
CN=C(N)NCCC[C@H](N)C(=O)O 2.2e+06 cps
CCCCOc1cc(CC2CNC(=O)N2)ccc1OC (stereo unspecified) 2.5e+06 cps
COc1[nH]c2ccc(F)cc2c1C(=O)OCC1CCN(CCNS(C)(=O)=O)CC1 3e+06 cps
C[C@]12C=CC(=O)C=C1CC[C@@H]1C2=CC[C@]2(C)[C@@H](C(=O)CN3CCN(c4cc(N5CCCC5)nc(N5CCCC5)n4)CC3)CC[C@@H]12 2.4e+06 cps
NC[C@H](O)c1ccc(O)c(O)c1 2.6e+06 cps
CCN(CC)C(C)C(=O)N1c2ccccc2Sc2ccccc21 (stereo unspecified) 2.4e+06 cps
CCOC(=O)Nc1ccc(NCc2ccc(F)cc2)nc1N 2.9e+06 cps
Fc1ccc([C@@H]2CCNC[C@H]2COc2ccc3c(c2)OCO3)cc1 2.9e+06 cps
CCCCCCCC/C=C\CCCCCCCC(=O)NCCO 2.9e+06 cps
CN=c1nc(-c2ccccc2)n(-c2ccccc2)s1 2.4e+06 cps
C#CC(N)CCC(=O)O (stereo unspecified) 2.7e+06 cps
COc1ccc(NC(=O)/C=C/c2ccc(Cl)cc2)cc1 2.8e+06 cps
O=C(O)c1cc([N+](=O)[O-])ccc1NCCCc1ccccc1 2.6e+06 cps
O=c1[nH]c2cc(C(F)(F)F)ccc2n1-c1cc(C(F)(F)F)ccc1O 2.6e+06 cps
OCC1NC[C@@H](O)C(O)[C@@H]1O (stereo partly specified) 2.4e+06 cps
CCCCCCCCCCCCCCCC(=O)NCCO 2.9e+06 cps
COc1cccc(-c2cc(=O)c3ccccc3o2)c1N 2.2e+06 cps
CN(C)c1cc2c(Nc3ccc4c(cnn4Cc4ccccc4)c3)ncnc2cn1 3e+06 cps
NC(=NCc1ccccc1)NC(=O)c1nc(Cl)c(N)nc1N 2.1e+06 cps
Cc1ccc(N(CC2=NCCN2)c2cccc(O)c2)cc1 2.5e+06 cps
COc1ccccc1N1CCN(CCCCNS(=O)(=O)c2cccc3c(N(C)C)cccc23)CC1 2.1e+06 cps
CC(C)OC(=O)C(C)(C)Oc1ccc(C(=O)c2ccc(Cl)cc2)cc1 2.9e+06 cps
O=C(O)/C=C/c1cnc[nH]1 2.2e+06 cps
O=Nc1c(-c2c(O)[nH]c3ccccc23)[nH]c2ccccc12 2.9e+06 cps
CCCCCCCCCCCCCCCCCC(=O)OC(CC(=O)O)C[N+](C)(C)C (stereo unspecified) 2.5e+06 cps
N.N.O=C(O)C1(C(=O)O)CCC1.[Pt+2] 2.5e+06 cps
Nc1nc(Cl)nc2c1ncn2[C@@H]1O[C@H](CO)[C@H](O)C1O (stereo partly specified) 2.7e+06 cps
C[C@H](CS)C(=O)N1CCC[C@H]1C(=O)O 2.6e+06 cps
Cc1ccccc1N1CCN(S(=O)(=O)C[C@]23CCC(CC2NC(=O)[C@@H](N)CCS(C)(=O)=O)C3(C)C)CC1 (stereo partly specified) 2.6e+06 cps
CN(C)c1nc(N)c(C(=O)N=C(N)N)nc1Cl 2.5e+06 cps
CCN1CCc2nc(N)oc2CC1 2.6e+06 cps
NC(=O)c1ccccc1 2.5e+06 cps
C[C@]12CC[C@@H]3c4ccc(O)cc4CC[C@H]3[C@@H]1CC[C@@H]2O 2.9e+06 cps
CC(C)Cn1c(=O)n(C)c(=O)c2[nH]cnc21 2.1e+06 cps
O=C(/C=C/c1ccc(O)c(O)c1)OCCc1ccccc1 3e+06 cps
C=C[C@H]1CN2CCC1C[C@H]2[C@H](O)c1ccnc2ccc(OC)cc12 (stereo partly specified) 2.4e+06 cps
O=c1cc(O)cc(/C=C/c2ccc(O)c(O)c2)o1 2.5e+06 cps
NC12CC3CC(CC(C3)C1)C2 2.3e+06 cps
CN(C)C/C=C(/c1ccc(Br)cc1)c1cccnc1 1.8e+06 cps
CC(CCc1ccccc1)NCC(O)c1ccc(O)c(C(N)=O)c1 (stereo unspecified) 2.8e+06 cps
Cc1cc(N)c2ccccc2[n+]1CCCCCCCCCCCCCC[n+]1c(C)cc(N)c2ccccc21 3e+06 cps
CC(=O)O[C@H]1CC2(C)[C@@H](C[C@@H](O)[C@H]3[C@@]4(C)CC[C@@H](O)[C@@H](C)[C@@H]4CC[C@@]32C)C1=C(CCC=C(C)C)C(=O)O (stereo partly specified) 2.8e+06 cps
O=C(O)C1CN(CCCP(=O)(O)O)CCN1 (stereo unspecified) 2.6e+06 cps
CCOC(=O)C12CC1/C(=N/O)c1ccccc1O2 (stereo unspecified) 2.4e+06 cps
NC(=O)N1c2ccccc2C=Cc2ccccc21 2.7e+06 cps
O=c1n(CCCN2CCN(c3cccc(Cl)c3)CC2)nc2ccccn12 2.5e+06 cps
CN1CCc2cc(NC(=O)Nc3cccnc3)ccc21 2.6e+06 cps
